Assay [1] in a line: antimalarial activity against Dd2 strain (AID 2302;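 active = growth inhibition above 50% at the single 2 µM test dose, taken to imply half-maximal potency below 2 µM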;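 note: 0% = DMSO untreated growth and 100% = chloroquine plus artemisinin killed control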). To be noted: P. falciparum Dd2 in RBCs, LDH growth readout, 72 h; at 2 µM; active compounds read high.
Assay [2] in a line: human hepatoma cell viability loss – ATP luminescence, cytotoxicity control for P. falciparum antimalarial project, primary screen (AID 2303;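 active = inhibition above 50%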;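 note: 0% = DMSO wells and 100% = digitonin-killed cells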). To be noted: HepG2 viability, 24-48 h, at 10 µM, active compounds read high.
Assay [3] has as its target L-lactate dehydrogenase (Plasmodium falciparum (isolate CDC / Honduras)) (UniProt Q27743). The assay is described as follows: PfLDH activity inhibition – cell lysate, 3D7 strain, counter-screen for P. falciparum growth inhibition project (AID 2304).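 Note: 0% = vehicle and 100% = reference inhibitor.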 As to conditions: P. falciparum 3D7 crude extract, LDH APAD/NBT absorbance; at 2 µM; active compounds read high. (A counterscreen serves to expose hits that act by an unwanted route or on another target.)

Assay [4] can be described thus: inhibition of 3D7 malaria parasite growth – strain 3D7 (AID 2306).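 Note: 0% = DMSO wells and 100% = chloroquine plus artemisinin control wells.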 To be noted: P. falciparum 3D7 erythrocytic growth, LDH absorbance, 72 h; at 2 µM; active compounds read high.
Assay [5] concerns the target Calcium-dependent protein kinase 1 (Plasmodium falciparum (isolate 3D7)) (UniProt P62344). Description: PfCDPK1 kinase inhibitors, biochemical, TCAMS library (AID 1159585; cut-off not given, nearly all actives have IC50 up to about 0.98 µM;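 note: inhibitors leave more ATP so luminescence rises with inhibition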). As to conditions: recombinant PfCDPK1, Kinase-Glo ATP depletion luminescence.
The target in assay [6] is Plasmodium falciparum protein kinase 6 (PK6, PF3D7_1337100) (UniProt Q8IDW1). Description: PfPK6 kinase inhibitors, biochemical, TCAMS library (AID 1159586). To be noted: recombinant PfPK6, Kinase-Glo ATP depletion luminescence. On the technique in general: Kinase-Glo reads ATP consumption through a luciferase reaction.
Plasmodium falciparum protein kinase 6 (PK6, PF3D7_1337100), sequence (Q8IDW1 1-305): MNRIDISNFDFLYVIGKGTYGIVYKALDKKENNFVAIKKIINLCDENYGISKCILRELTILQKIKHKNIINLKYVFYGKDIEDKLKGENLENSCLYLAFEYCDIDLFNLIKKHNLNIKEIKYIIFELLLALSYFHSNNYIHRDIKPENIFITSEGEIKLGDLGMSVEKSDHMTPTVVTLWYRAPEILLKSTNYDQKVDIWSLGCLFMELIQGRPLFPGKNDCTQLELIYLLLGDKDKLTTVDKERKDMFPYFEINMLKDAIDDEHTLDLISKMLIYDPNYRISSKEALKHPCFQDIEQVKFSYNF
In assay [7] the target is Protein kinase 7 (PK7), Plasmodium falciparum 3D7 (PF3D7_0213400) (UniProt Q7YTF7). Description: inhibition of Plasmodium PK7 catalytic activity – biochemical, TCAMS antimalarial set, Kinase-Glo luminescence (AID 1159587). To be noted: recombinant PfPK7, Kinase-Glo ATP depletion luminescence.
Protein kinase 7 (PK7), Plasmodium falciparum 3D7 (PF3D7_0213400), sequence (Q7YTF7 1-343): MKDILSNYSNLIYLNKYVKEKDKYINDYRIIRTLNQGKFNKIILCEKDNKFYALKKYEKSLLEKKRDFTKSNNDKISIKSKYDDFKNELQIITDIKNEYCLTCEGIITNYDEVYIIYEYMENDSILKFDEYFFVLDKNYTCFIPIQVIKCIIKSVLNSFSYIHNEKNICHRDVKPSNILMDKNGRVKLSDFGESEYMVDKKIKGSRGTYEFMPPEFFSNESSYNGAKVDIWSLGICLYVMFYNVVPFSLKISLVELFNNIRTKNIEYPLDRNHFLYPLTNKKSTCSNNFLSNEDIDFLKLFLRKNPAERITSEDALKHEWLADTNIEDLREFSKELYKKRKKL
The target in assay [8] is Calcium-dependent protein kinase 4 (Plasmodium falciparum (isolate 3D7)) (UniProt Q8IBS5). Description: PfCDPK4 kinase inhibitors, biochemical, TCAMS library (AID 1159588; cut-off not given, nearly all actives have IC50 up to about 0.91 µM). To be noted: recombinant PfCDPK4, Kinase-Glo ATP depletion luminescence.
Calcium-dependent protein kinase 4 (Plasmodium falciparum (isolate 3D7)), sequence (Q8IBS5 whole entry, looked up): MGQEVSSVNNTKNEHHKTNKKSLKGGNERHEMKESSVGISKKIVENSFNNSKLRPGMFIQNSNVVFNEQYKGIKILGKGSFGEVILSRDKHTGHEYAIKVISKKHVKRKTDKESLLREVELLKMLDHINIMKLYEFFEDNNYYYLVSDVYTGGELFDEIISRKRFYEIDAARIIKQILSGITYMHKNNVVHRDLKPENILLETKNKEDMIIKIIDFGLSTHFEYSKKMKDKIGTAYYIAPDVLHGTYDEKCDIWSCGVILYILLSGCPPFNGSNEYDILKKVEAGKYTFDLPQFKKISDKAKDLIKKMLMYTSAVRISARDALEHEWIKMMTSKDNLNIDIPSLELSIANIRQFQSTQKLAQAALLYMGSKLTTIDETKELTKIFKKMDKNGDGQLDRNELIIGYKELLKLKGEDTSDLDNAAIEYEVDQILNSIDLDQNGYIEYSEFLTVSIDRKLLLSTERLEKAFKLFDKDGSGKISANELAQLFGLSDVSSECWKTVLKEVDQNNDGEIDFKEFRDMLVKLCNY

Values without a mark were called inactive. For some of these results: Results with a measured potency or affinity are listed apart. Active and inactive are the calls of the source. Unless noted, the rule behind the calls is not given here.

Calcium-dependent protein kinase 1 (Plasmodium falciparum (isolate 3D7)), sequence (P62344 whole entry, looked up): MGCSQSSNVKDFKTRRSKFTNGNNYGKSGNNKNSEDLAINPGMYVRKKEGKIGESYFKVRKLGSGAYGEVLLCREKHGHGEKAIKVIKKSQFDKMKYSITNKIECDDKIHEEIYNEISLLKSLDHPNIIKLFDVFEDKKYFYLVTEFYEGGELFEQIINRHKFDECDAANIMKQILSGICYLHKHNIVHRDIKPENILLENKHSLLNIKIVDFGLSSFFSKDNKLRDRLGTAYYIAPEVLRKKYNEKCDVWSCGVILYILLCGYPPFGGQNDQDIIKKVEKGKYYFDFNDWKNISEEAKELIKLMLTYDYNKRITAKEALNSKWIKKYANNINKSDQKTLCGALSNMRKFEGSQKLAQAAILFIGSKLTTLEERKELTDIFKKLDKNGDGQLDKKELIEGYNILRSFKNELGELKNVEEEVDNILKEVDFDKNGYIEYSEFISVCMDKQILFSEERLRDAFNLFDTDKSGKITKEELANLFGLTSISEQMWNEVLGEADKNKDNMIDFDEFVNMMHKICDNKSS
L-lactate dehydrogenase (Plasmodium falciparum (isolate CDC / Honduras)), sequence (Q27743 whole entry, looked up): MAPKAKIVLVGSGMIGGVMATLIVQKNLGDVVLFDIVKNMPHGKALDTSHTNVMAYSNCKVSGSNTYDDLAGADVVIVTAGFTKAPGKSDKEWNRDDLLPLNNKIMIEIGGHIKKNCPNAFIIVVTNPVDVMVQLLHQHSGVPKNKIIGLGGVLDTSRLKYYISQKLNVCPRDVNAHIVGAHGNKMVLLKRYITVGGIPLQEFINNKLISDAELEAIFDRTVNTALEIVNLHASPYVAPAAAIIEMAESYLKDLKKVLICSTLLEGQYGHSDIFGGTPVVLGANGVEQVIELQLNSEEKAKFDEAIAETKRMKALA

In general, inhibition refers to the relative decrease from the control value, in per cent. For the molecule `O=C(COc1ccc(F)cc1)NC1CCN(c2ccnc3cc(Cl)ccc23)C1` (stereo not given), the growth inhibition in assay [1] was 100% (active); in assay [4], 102% (active). Besides, the inhibition in assay [2] is 24%; in assay [3] it was -1%. Moreover, the result in assay [5], in assay [6], in assay [7] and in assay [8] was inactive.

Turning to `COc1ccc(Nc2nccc(NCCNC(=O)c3cc4ccccc4s3)n2)cc1`, the growth inhibition in assay [1] is 7%; in assay [4] it was 98% (active). In addition, the inhibition is 6% in assay [2] and -1% in assay [3]. For the same molecule, the outcome in assay [5], in assay [6], in assay [7] and in assay [8] was inactive.

As to `C#CC[C@@H](NC(N)=O)C(=O)O`, the results for the growth inhibition in assay [1] and in assay [4] were 0% and 97% (active), respectively. The results for the inhibition in assay [2] and in assay [3] were 1% and -2%, respectively. The outcome in assay [5], in assay [6], in assay [7] and in assay [8] was inactive.

As to `O=C(NC1CCC(CCN2Cc3cccc(F)c3C2)CC1)c1cccc(-c2cccnc2)c1` (stereo not given), the growth inhibition was 82% (active) in assay [1] and 98% (active) in assay [4]. The inhibition was 16% in assay [2] and -2% in assay [3]. For the same molecule, the result in assay [5], in assay [6], in assay [7] and in assay [8] was inactive.

Turning to `CCNc1cc(C(=O)N[C@@H](Cc2ccccc2)[C@H](O)CNC2CCC(F)(F)CC2)c(F)c(N2CCCCS2(=O)=O)c1`, the values for the growth inhibition in assay [1] and in assay [4] were 97% (active) and 100% (active), respectively. Also, the inhibition in assay [2] is -5%; in assay [3], -1%. For the same molecule, the outcome in assay [5], in assay [6], in assay [7] and in assay [8] was inactive.

Take `CC(=NNC(=S)NC(C)(C)C)c1ccccn1`: the values for the growth inhibition in assay [1] and in assay [4] were 100% (active) and 99% (active), respectively. Moreover, the inhibition in assay [2] is 63% (active); in assay [3] it was -3%. Also, the outcome in assay [5], in assay [6], in assay [7] and in assay [8] was inactive.

In the case of `CCCC(CNCc1cccc(I)c1)CNc1cc(=O)c2ccccc2[nH]1` (stereo not given), the growth inhibition in assay [1] is 96% (active); in assay [4], 100% (active). Further, the figures for the inhibition in assay [2] and in assay [3] were -3% and 7%, respectively. Further, the result in assay [5], in assay [6], in assay [7] and in assay [8] was inactive.

In the case of `CC1Cc2ccccc2N1CC(=O)Nc1cc(C(F)(F)F)ccc1-n1cncn1` (stereo not given), the growth inhibition in assay [1] and in assay [4] was 97% (active) in each case. For the same molecule, the values for the inhibition in assay [2] and in assay [3] were 17% and 1%, respectively. For the same molecule, the outcome in assay [5], in assay [6], in assay [7] and in assay [8] was inactive.

As for `CC(C)c1ccc(NC(=O)c2ccc(CN3CCCN(Cc4cccc(O)c4)CC3)cc2)cc1`, the growth inhibition is 58% (active) in assay [1] and 100% (active) in assay [4]. Moreover, the inhibition in assay [2] was 51% (active); in assay [3] it was -4%. The outcome in assay [5], in assay [6], in assay [7] and in assay [8] was inactive.

As to `COc1cc2nc(N3CCC(CNC(=O)c4ccc(-c5cccc(C#N)c5)cc4)CC3)nc(N)c2cc1OC`, the growth inhibition in assay [1] and in assay [4] was 100% (active) in each case. The results for the inhibition in assay [2] and in assay [3] were 18% and 6%, respectively. Further, the result in assay [5], in assay [6], in assay [7] and in assay [8] was inactive.

Take `CCOC(=O)c1ccc(COc2ccc(C)nc2)cc1`: the growth inhibition in assay [1] was -7%; in assay [4], 100% (active). For the same molecule, the figures for the inhibition in assay [2] and in assay [3] were 14% and -8%, respectively. Moreover, the outcome in assay [5], in assay [6], in assay [7] and in assay [8] was inactive.

For the molecule `Cc1ccc(OC2CCN(CCCCC3(C)C(=O)Nc4ccccc43)CC2)cc1` (stereo not given), the growth inhibition in assay [1] is 2%; in assay [4], 100% (active). The inhibition in assay [2] is 63% (active); in assay [3], -3%. In addition, the result in assay [5], in assay [6], in assay [7] and in assay [8] was inactive.

For `Cc1cccc2[nH]c(-c3ccc(-c4cccc(CN5CCN(c6ccncc6)CC5)c4)cc3)nc12`, the figures for the growth inhibition in assay [1] and in assay [4] were 99% (active) and 101% (active), respectively. Besides, the results for the inhibition in assay [2] and in assay [3] were 50% (active) and 7%, respectively. Moreover, the result in assay [5], in assay [6], in assay [7] and in assay [8] was inactive.

As for `Cc1ccc(CN2CCCN(Cc3cccc(C(=O)Nc4ccc(C(C)(C)C)cc4)c3)CC2)s1`, the growth inhibition in assay [1] was 4%; in assay [4], 85% (active). The inhibition in assay [2] is 31%; in assay [3], -5%. For the same molecule, the result in assay [5], in assay [6], in assay [7] and in assay [8] was inactive.

With `COc1cc(NC(=O)Nc2ccc([N+](=O)[O-])cc2OC)c(OC)cc1Cl`, the growth inhibition is 6% in assay [1] and 87% (active) in assay [4]. Further, the inhibition is 38% in assay [2] and 3% in assay [3]. Also, the result in assay [5], in assay [6], in assay [7] and in assay [8] was inactive.

For `COc1ccc(Cl)cc1-c1nc(C(=O)NCCN2CCCCC2)c(C)s1`, the growth inhibition in assay [1] is 10%; in assay [4], 97% (active). The inhibition in assay [2] is 16%; in assay [3] it was -7%. Besides, the outcome in assay [5], in assay [6], in assay [7] and in assay [8] was inactive.

In the case of `Cc1ccccc1C(=O)Nc1cccc(-c2nc3ncccn3c2C)c1`, the growth inhibition in assay [1] and in assay [4] was 94% (active) each time. Further, the inhibition is -5% in assay [2] and 1% in assay [3]. For the same molecule, the result in assay [5], in assay [6], in assay [7] and in assay [8] was inactive.

In the case of `Nc1nc(N)c2cc(N(Cc3ccccc3)Cc3ccccc3)ccc2n1`, the growth inhibition in assay [1] was 88% (active); in assay [4], 99% (active). In addition, the figures for the inhibition in assay [2] and in assay [3] were 69% (active) and 3%, respectively. The outcome in assay [5], in assay [6], in assay [7] and in assay [8] was inactive.

Turning to `Cc1cc(N2CCN(C)CC2)nc2ccc(NC(=O)c3cccc(N(C)C)c3)cc12`, the figures for the growth inhibition in assay [1] and in assay [4] were 23% and 85% (active), respectively. The results for the inhibition in assay [2] and in assay [3] were 9% and 4%, respectively. In addition, the result in assay [5], in assay [6], in assay [7] and in assay [8] was inactive.

Regarding `NC(=O)COc1c(C2CCN(CCN3CCC(CNC(=O)c4ccc(-c5ccc(C(F)(F)F)cc5)cc4)CC3)CC2)ccc2c1CCCC2`, the results for the growth inhibition in assay [1] and in assay [4] were 68% (active) and 87% (active), respectively. Besides, the values for the inhibition in assay [2] and in assay [3] were 32% and -1%, respectively. For the same molecule, the outcome in assay [5], in assay [6], in assay [7] and in assay [8] was inactive.

The record behind these values is PubChem BioAssay.
